A selection: hits, their analogues and other compounds. The true share with any hit is near 6.1%.
DRD3 antagonist: blocks the human D3 dopamine receptor; P35462; hit rate 2.5% among 360,000; max response, negative = inhibition, %; D3R cells, DiscoveRx beta-arrestin luminescence, antagonist mode; stronger effect = lower value; in the data active = max response below about -50%; inconclusive = no clear call, values can overlap the other calls
Target sequence (P35462 whole entry, looked up): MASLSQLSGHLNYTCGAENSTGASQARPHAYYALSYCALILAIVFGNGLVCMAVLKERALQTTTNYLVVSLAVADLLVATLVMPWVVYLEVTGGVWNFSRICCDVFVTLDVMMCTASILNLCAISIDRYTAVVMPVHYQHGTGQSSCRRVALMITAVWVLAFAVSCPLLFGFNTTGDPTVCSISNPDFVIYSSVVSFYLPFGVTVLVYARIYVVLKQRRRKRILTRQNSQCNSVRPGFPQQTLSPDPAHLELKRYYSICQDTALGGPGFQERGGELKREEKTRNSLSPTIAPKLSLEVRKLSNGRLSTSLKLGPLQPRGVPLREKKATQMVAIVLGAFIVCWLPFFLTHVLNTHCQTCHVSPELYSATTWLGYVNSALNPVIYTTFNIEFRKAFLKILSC
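Cells plated overnight at 1500 cells/well, then exposed to library compounds with dopamine controls for 90 minutes at 37 degrees C. DiscoveRx reagent added for 30–60 minutes at room temperature; luminescence read, quantitative HTS format.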
D3 ag: D3 dopamine receptor (human) agonism; max activation, %; D3R DiscoveRx beta-arrestin cells, luminescence, 90 min; hit rate 0.58% among 410,000; in the data active = max activation above about 30%
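Agonist-mode cell screen: cells plated at 1500/well and incubated overnight at 37 °C, then exposed to library compounds for 90 min at 37 °C. Detection reagent was added for 30–60 min at room temperature, and luminescence was read.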
D1 antagonist: blocks dopamine activation of the human D1 receptor; P21728; HEK293 TREx D1 cells, calcium flux, dopamine EC80; stronger effect = lower value; activity change, negative = inhibition, % at 10 µM; hit rate 3.2% among 360,000; AID 504652; in the data active = activity change below about -30%
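Compound effects on dopamine-evoked calcium signalling were measured in tetracycline-induced HEK293 Trex D1 cells. Dopamine at EC80 followed a 180 s compound pre-read, and fluorescence was tracked kinetically for 180 s more.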
ERG Ets-DNA blk: blocks human ERG Ets domain binding to DNA. fluorescence polarization, His-ERG Ets domain / labelled DNA. Potency, µM (highest dose often 76.9 µM), most hits filed as inhibitors. hit rate 0.028% among 370,000; active = well fitted inhibition curve with a large enough effect in the polarisation, with a control signal flat; inconclusive = small, poorly fitted or top-dose-only effect, or effect the other way, or a change in a side signal; inactive = no such curve, though single readings can be large or run the other way; the % refers to the polarisation;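 note: polarization taken with two DNA probes labelled with fluorescein and Texas red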
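His-tagged ERG Ets domain (1 uM in the protein solution; 300mM KCl, 50mM Tris-HCl, 1mM EDTA, 1mM DTT, pH 7.5) received compound, then a probe mix of 5 nM fluorescein-DNA and 100nM Texas-615-DNA. Fluorescence polarization was read for both dyes.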
D1 agonist: human D1 receptor agonism; P21728; HEK293 T-REx D1 cells, calcium flux, agonist mode; activation, % at 2 µM; hit rate 1% among 360,000; in the data active = activation above about 30%
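Tetracycline-induced HEK293 TREx D1 cells, force-coupled to calcium signalling, were dye-loaded with a no-wash calcium kit. Compound was pin-added after a 10 s baseline. Fluorescence was read kinetically at 1 cycle/s for 180 s, with calcium rises flagged as agonism.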
D1 PAM: enhances dopamine response at the human D1 receptor; HEK293 TREx D1 cells, calcium flux, dopamine EC20 potentiation; potentiation, % at 10 µM; hit rate 0.036% among 360,000; AID 504651; in the data active = potentiation above about 30%
Large screens that a line does not name were inactive.

COCC(=O)N1CCCC(C)(C(=O)Nc2cccc(Oc3ccccc3)c2)C1 (stereo not drawn)	D3 ag 49 (no result: D1 antagonist, ERG Ets-DNA blk, D1 agonist, D1 PAM)
Cc1cn([C@@H](CCCCNC(=O)OC(C)(C)C)C(=O)NCCCCCCCCCCC(=O)N2CCN(C(=O)OC(C)(C)C)CC2)nn1	D3 ag 66
COc1ccccc1NC(=O)CSc1nc2c(oc3ccccc32)c(=O)n1-c1ccc(C)cc1	D1 antagonist -39 (no result: DRD3 antagonist)
CN1CCN(c2ccc(NC(=O)c3ccc([N+](=O)[O-])o3)cc2Cl)CC1	DRD3 antagonist inconclusive
CCCc1nnc(NC(=O)c2cc3ccccc3o2)s1	D1 antagonist -53
Cn1c(SCC(=O)N=Nc2c(O)[nH]c3ccccc23)nc2ccccc21	none (no result: DRD3 antagonist, D3 ag, ERG Ets-DNA blk)
Cn1c(=O)oc2ccccc2c1=O	none (no result: D1 antagonist, D1 agonist, D1 PAM)
OCc1ccccc1OCCCOc1cccc2cccnc12	D1 antagonist -30.6
O=C(N=c1ccn(-c2nc3ccccc3nc2NS(=O)(=O)c2ccc(Cl)cc2)cc1)c1cccs1	none
CC(=O)c1cccc(NC(=O)COC(=O)CCc2ccc(S(=O)(=O)N3CCOCC3)cc2)c1	none
CN1CCc2c(sc3c2C(=O)NC(c2cccs2)N3)C1 (stereo not drawn)	D1 antagonist -48.4 (no result: ERG Ets-DNA blk)
CCC1Nc2ncnc(N3CCN(c4ccccc4)CC3)c2N(Cc2ccc(C)cc2)C1=O (stereo not drawn)	DRD3 antagonist -139
CCOC(=O)CNC(=O)c1ccc(-c2nn(C)c(=O)c3ccccc23)cc1	none (no result: DRD3 antagonist)
COc1ccccc1C(C(=O)NCc1ccccc1)N(C(=O)c1csnn1)C1CC1 (stereo not drawn)	none
COc1cc(CN2CCc3c([nH]c4ccccc34)C2)cc(OC)c1	DRD3 antagonist -68
CCN(CC)CC(O)Cn1c2ccccc2c2ccccc21 (stereo not drawn)	none
O=[N+]([O-])c1ccc(N/N=C2\CC3CC=CC23)cc1 (stereo not drawn)	D1 antagonist -31
Cc1ccc(C(=O)N2CCCC(CCC(=O)N3CCN(c4ccccn4)CC3)C2)cc1C (stereo not drawn)	D1 antagonist -39.5
COc1ccc(C(CNC(=O)c2ccc(C)c(S(=O)(=O)N3CCOCC3)c2)N2CCCC2)cc1 (stereo not drawn)	DRD3 antagonist -71 (no result: D1 antagonist, D1 agonist, D1 PAM)
COC(=O)Cc1ccc(NC(=S)N2CCN(c3cccc(O)c3)CC2)cc1	D3 ag 32, D1 antagonist -38
Cc1ccc(-c2cn3nc(-c4ccccc4)c(-c4ccccc4)nc3n2)cc1	D1 agonist 43
O=C1Nc2ccccc2C1(c1ccccc1)c1ccccc1	D1 agonist 33
O=C(NC(=S)Nc1ccc(F)c(Cl)c1)C1CC1	none
CCOC(=O)C1(C)/C(=N/Nc2cccc(Cl)c2)C(=O)C(=O)N1c1ccccc1 (stereo not drawn)	DRD3 antagonist -75.0
CC(=O)Nc1ccc(S(=O)(=O)NCCS(=O)(=O)N2CCN(c3ccccc3F)CC2)cc1	none
CCN(CC)CCCNC(=O)c1cc(Nc2ccc(OC)cc2OC)nc2ccccc12	ERG Ets-DNA blk inconclusive
CCc1ccc(NC(=O)C(C)OC(=O)c2ccc(-n3cnnn3)cc2)cc1 (stereo not drawn)	none
O=c1oc2ccc3ccccc3c2cc1-c1nnc(Nc2ccccc2F)s1	none (no result: DRD3 antagonist)

Source: PubChem BioAssay (National Center for Advancing Translational Sciences (NCATS))
